# Screens: PubChem BioAssay, National Center for Advancing Translational Sciences (NCATS)
# HP1b chromo inh: inhibitors of HP1-beta chromodomain binding to methylated histone tails; Potency, µM (series often up to 114 µM), for the others: top-dose activity change, negative = inhibition, usual class: inhibitors; P83916; 390,000 tested, 0.56% active; AlphaScreen HP1-beta / biotin-H3K9me3 peptide binding; also: nearly all actives have a fitted effect of over 70% in size
# Target sequence (P83916 whole entry, looked up): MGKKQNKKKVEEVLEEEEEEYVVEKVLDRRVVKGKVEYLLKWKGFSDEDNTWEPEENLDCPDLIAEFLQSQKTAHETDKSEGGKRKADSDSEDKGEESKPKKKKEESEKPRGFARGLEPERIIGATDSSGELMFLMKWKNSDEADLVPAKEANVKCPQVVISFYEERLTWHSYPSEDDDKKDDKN
#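 AlphaScreen: HP1-beta (50 nM) preformed 30 min with biotin-H3(1-18)K9me3 peptide (50 nM) in PBS pH 7.4, 0.01% Tween-20. Compound added for 30 min at RT, then streptavidin donor/nickel chelate acceptor beads (10 ug/mL) for 30 min.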
# BAZ2B inh: BAZ2B (human) inhibition. Q9UIF8. AlphaScreen BAZ2B-H3K14Ac peptide displacement. Potency, µM (doses to about 114 µM), for the others: at the top dose activity change, negative = inhibition, actives largely listed as inhibitors. 360,000 tested, 4.4% active; also: % is scaled to controls: 0 for no effect and ±100 for the full control effect; nearly all actives have a fitted effect of over 60% in size
#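 AlphaScreen displacement: compounds (up to 110uM) incubated 30 min at room temperature with a preformed 50 nM BAZ2B/50 nM biotinylated H3K14Ac peptide complex in PBS pH 7.4 with Tween-20. Donor and acceptor beads at 10 ug/mL final added, 20 min light-protected before reading.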
# G9a inh: blocks human histone lysine methyltransferase G9a. Q96KQ7. G9a H3K9 monomethylation, AlphaScreen, 2 h. Potency, µM (series often up to 102 µM), inactives show top-dose activity, negative = inhibition, actives largely listed as inhibitors. 350,000 tested, 8.8% active. AID 504332; also: % is scaled to controls: 0 for no effect and ±100 for the full control effect; nearly all actives have a fitted effect of over 75% in size
# Target sequence (Q96KQ7 913-1193 limits assumed): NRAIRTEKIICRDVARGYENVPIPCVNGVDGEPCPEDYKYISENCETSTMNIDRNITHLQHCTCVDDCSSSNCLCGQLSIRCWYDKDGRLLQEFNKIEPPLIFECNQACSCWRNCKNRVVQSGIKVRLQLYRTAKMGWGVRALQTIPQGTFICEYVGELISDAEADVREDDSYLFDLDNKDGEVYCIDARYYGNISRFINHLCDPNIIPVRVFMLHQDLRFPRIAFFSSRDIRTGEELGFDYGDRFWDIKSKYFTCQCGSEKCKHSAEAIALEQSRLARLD
#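 AlphaScreen read-out: biotin-H3K9 peptide (500 nM) methylation by 20 nM enzyme with 20 uM SAM, 2 h at room temperature after 15 min compound preincubation; anti-monomethyl H3K9 antibody plus donor/acceptor beads, 10 min dark.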
# JMJD2A Tudor: JMJD2A Tudor domain (human) inhibition. O75164. AlphaScreen JMJD2A-Tudor / H3K4me3 peptide binding. Potency, µM (titrated, usually from 114 µM), inactives show at the highest dose activity change, negative = inhibition, usual class: inhibitors. 390,000 tested, 4.4% active. AID 504339; also: % is scaled to controls: 0 for no effect and ±100 for the full control effect; nearly all actives have a fitted effect of over 50% in size
# Sfp inh: inhibitors of Bacillus subtilis Sfp phosphopantetheinyl transferase | 310,000 tested, 3.5% active | AID 1490 | Potency, µM, inactives show largest response in the series, negative = inhibition, actives largely listed as inhibitors | Biochemical Sfp PPTase activity, qHTS;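 also: the enzyme is Sfp with the accession as filed and its product quenches rhodamine fluorescence; 0% = enzyme reaction without inhibitor and -100% = no enzyme wells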
#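 Buffer: 50 mM Hepes-Na pH 7.6, 10 mM MgCl2, 0.01% Nonidet P-40, 0.01% BSA. Enzyme 15 nM, pre-exposed to compound 15 min; substrates then added and fluorescence change tracked over 30 min.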
# Numbers without * were called inactive; ? = inconclusive; . = no result shown; [ ] = dose if it differs, or a comment. An excerpt weighted towards active compounds, which were near 12% of everything screened. Calls follow the shape of the dose curve; as a rule, active = well fitted curve in the direction sought with a large enough effect; inconclusive = small, poorly fitted or top-dose-only effect, or another doubt; inactive = no such curve, though single readings can be large; an effect the other way counts as inactive or inconclusive. Potency is read from the fitted curve at half-maximal effect.
SMILES,HP1b chromo inh,BAZ2B inh,G9a inh,JMJD2A Tudor,Sfp inh
CN(C)CCCNC(=O)CC(c1ccc(F)cc1)c1ccco1 (stereo not drawn),2%,12%,27%,-19%,8%
Cc1nn(C)c(C)c1CS(=O)(=O)c1ccccc1,35%,-6%,50µM*,-11%,-3%
O=C(CN1CC(=O)Oc2ccccc21)OCC(=O)c1ccccc1,45%,13µM*,?,20µM*,?
Cc1ccc(N2CCN(S(=O)(=O)c3ccc4oc(=O)c5ncn(C)c5c4c3)CC2)c(C)c1,12%,-3%,2%[59 µM],-14%,.
CSc1nc2ccc(Nc3nc(N4CCOCC4)nc(N4CCOCC4)n3)cc2s1,3%,1%,16µM*,-36%,-16%
COc1cc2c(cc1OC)-c1cc(NC3CCCC3)nc(=O)n1CC2,26%,21%,-18%,-32%,-20%
CC(C)(C)c1cc(-c2n[nH]c(=S)n2-c2ccc(Cl)cc2)n[nH]1,-12%,?,?,40µM*,?
CCN1CCCC1=O,.,.,19%[59 µM],.,6%
N=c1c2c(ccn1-c1ccccc1)Oc1ccc3ccccc3c1C2c1ccccc1 (stereo not drawn),.,.,.,40µM*,.
Cc1cc2ccccc2c(=O)n1CC(=O)NCC(=O)N1CCN(c2ccccc2)CC1,17%,?,26%[59 µM],-31%,50µM*
O=C(Nc1cc(C(F)(F)F)ccc1N1CCCC1)c1ccc2c(c1)OCO2,51%,-20%,45µM*,-20%,19%
Cc1cc(C)cc(NC(=O)c2sc3nc[nH]c(=O)c3c2C)c1,20%[57 µM],0%,-16%[59 µM],-14%,.
CC(=O)c1ccc(O)c(CSc2nncn2C)c1,45%,?,-2%,-8%,15%
CC(OC(=O)c1cc(O)c2ccccc2c1O)C(=O)Nc1ccc(C(N)=O)cc1 (stereo not drawn),?,?,7.1µM*,?,.
CCN(CC)CCN(Cc1cc2cc(C)ccc2[nH]c1=O)C(=S)NCc1ccco1,-15%,-36%,-33%[59 µM],?,56µM*
CS(=O)(=O)Nc1cccc(C2=NN(C(=O)c3ccccc3)C(c3cccs3)C2)c1 (stereo not drawn),11%,7%,-48%,-12%,1%
O=C(CCNC(=O)c1ccc(Cl)cc1)Nc1ncccc1O,26%,79µM*,13%,-24%,3%
N#Cc1ccccc1COC(=O)CCCC1=NS(=O)(=O)c2ccccc2N1,74%,2%,51%,-1%,12%
COc1ccc(-c2ccc3c(c2)S(=O)(=O)c2cccc(C(=O)NC4CCCC4)c2C3=O)cc1OC,41%,6%,-3%[0.501 µM],-6%,.
CC(c1ccccc1)N1C(=O)CC(Sc2ncccc2C(=O)O)C1=O (stereo not drawn),32%,3%,22µM*,-16%,12%
O=C(O)C(Sc1ccncn1)c1ccccc1 (stereo not drawn),45%,-13%,-7%,-9%,10%
COc1ccc(NC2C[C@H]3CCCC(=O)N4CC[C@@H](C2)[C@@H]34)cc1 (stereo partly drawn),.,.,40µM*,.,-8%
Cc1nsc2c1ccc1ccccc12,49%,-3%,.,21%,6%
N#C/C(=C/c1cn(-c2ccccc2)nc1-c1cccc(OCc2ccc(F)cc2)c1)C(=O)NCCCn1ccnc1,-21%,10µM*,1%[59 µM],16µM*,?
O=C(CCC(=O)c1cccs1)Nc1ncccc1O,17%,56µM*,?,?,.
SMILES,HP1b chromo inh,BAZ2B inh,G9a inh,JMJD2A Tudor,Sfp inh
CCOC(=O)c1c(NC(=O)COc2ccccc2)sc(C(C)=O)c1C,?,5%,13µM*,-1%,.
CC[n+]1c(C)cc(C)n1-c1ccccc1,27%,.,50µM*,?,9%
CCOc1ncccc1C(=O)OCC(=O)NCc1ccc(C(=O)OC)cc1,24%,.,.,-17%,.
O=[N+]([O-])c1ccc(NN=Cc2cccc3ccccc23)cc1,11%[57 µM],.,.,-6%,.
COc1ccc(S(=O)(=O)Nc2ccc3c(c2)CCC3)cc1,-12%,6%,-8%,10µM*,4%
S=C(c1ccccc1)N1CCN(c2ccccc2)CC1,?,.,.,-35%,.
CN(CC(=O)NCc1ccc(Cl)cc1)S(=O)(=O)c1ccc2[nH]c3c(c2c1)CCCC3,-2%,-29%,10µM*,?,.
O=C(c1ccc2c(c1)OCO2)c1cn(Cc2ccc(F)cc2)c2ccccc2c1=O,13%,-25%,-28%[59 µM],-23%,.
CCN(CC)C(=O)NC1CC2CCCC(C1)N2Cc1ccccc1 (stereo not drawn),-11%,5%,2.8µM*,-4%[57.1 µM],14%
Cc1ccc(/C=N/NC(=O)c2ccccn2)s1,39%,?,?,-9%,?
COC(=O)CNC(=S)NC(=O)c1ccc(C(C)(C)C)cc1,22%,-23%,18µM*,-32%,-12%
COc1ccc(S(=O)(=O)c2cnc3ccc(Cl)cc3c2N2CCCCC2C)cc1 (stereo not drawn),31%,-15%,0%[59 µM],-3%,.
CCCCOC(=O)c1ccc(NC(=O)/C(C#N)=C/c2ccc(C)o2)cc1,14%,-11%,-33%[59 µM],-12%,.
Cc1ccccc1NCCNc1ccccc1C,-8%,?,45µM*,-30%,-10%
O=C(/C=C/c1ccc(F)cc1)NC(=S)NNC(=O)[C@H]1C[C@@H]1c1ccccc1,23%,-3%[57.1 µM],35µM*,-14%,19%
CCC(C)[C@H]1CNCCN1CC1(c2ccccc2)CC1 (stereo partly drawn),38%,10%,13%[2.33 µM],-22%,.
CCCCCCN(C(=O)CCCCCN1C(=O)NC(C2CCCCC2)C(C(=O)OCc2ccccc2)=C1C)C(C(=O)NCCCC)c1ccc(OCC(=O)OC)c(C(=O)OC)c1 (stereo not drawn),.,.,.,.,11%
Cc1nc(NC(=O)CSc2nnc(C3CC3)n2C)sc1C,15%,-2%,27%,5%,11%
CC1(C)CC(=O)C(Sc2nnc(-c3ccc(O)cc3)n2CC2CCCO2)C(=O)C1 (stereo not drawn),42%,?,28µM*,-21%,45µM*
COc1ccccc1NC(=O)c1c(NC(=O)COc2ccccc2)sc2c1CCCCC2,72%,7%,12%[59 µM],-4%,.
Cc1cc(C)c(NC(=O)CCn2c(=O)c3cccn3c3cccnc32)c(C)c1,56%,-1%,2%[59 µM],6%,.
O=C(Oc1ccc(C(=S)N2CCOCC2)cc1)c1ccccc1F,-2%,-26%,25µM*,-10%,25µM*
Cc1c(N/N=C(\C#N)C(=O)c2ccc(Cl)cc2)c(=O)n(-c2ccccc2)n1C,-3%,25µM*,?,79µM*,7%
CCOc1ccc(C(=O)NCC(=O)OCCCOC(=O)CNC(=O)c2ccc(OCC)cc2)cc1,28%,-1%,42%,-4%,6%
CCOc1cc(/C=C(\C#N)C(=O)Nc2ccc(S(N)(=O)=O)cc2)ccc1OCCN1CCOCC1,3%,-9%,15%,-16%,25%
